Test results as given in PubChem BioAssay AID540335 (Broad Institute, 2011).
Out of some 1,300 compounds screened, about 270 (21%) were called active.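 Rule for the calls: active = dose-dependent rise or fall in viability, either side of zero, with half-maximal concentration at or below a set limit; inconclusive = flat curve at 30 to 70% viability loss, or poor fit; inactive = flat within 30% either way, or potency beyond limit.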 A selection follows. Measured potencies and affinities stand elsewhere.

test: proliferation inhibition in MITF-low A375 cells – cell-based, cherry-pick samples, set 2, counter-screen for MITF modulator project, dose response (AID 540335); settings: CellTiter-Glo ATP luminescence, 24 h; series mostly up to 35 µM;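 note: A375 human melanoma cells which do not depend on MITF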

Row | SMILES | outcome
1 | CCN(CC)CCNC(=O)c1c(C)n(-c2ccccc2)c2cc(Br)c(OC)cc12 | inactive
2 | O=C(Cn1ncc(Cl)c(Cl)c1=O)c1ccc(Cl)cc1 | inactive
3 | O=C(Cn1ncc(Cl)c(Cl)c1=O)N1CCN(Cc2ccccc2)CC1 | inactive
4 | O=C(COC(=O)CCN1C(=O)/C(=C\C=C\c2ccccc2)SC1=S)Nc1cc(F)ccc1F | inactive
5 | CC(C)(C)c1ccc(C(=O)Nc2sc3c(c2C(=O)O)CCC3)cc1 | inactive
6 | CCN1/C(=C/c2cc[n+](C)cc2)C=Cc2cc(C)ccc21 | inactive
7 | O=C(Nc1ccc(F)cc1F)c1cc2ccccc2oc1=O | inactive
8 | CC1CCC/C=C/C(=O)c2c(O)cc(O)cc2CC(=O)O1 (stereo not drawn) | inactive
9 | COc1ccc(C(=O)/C=C/C(=O)N(CC(=O)NC2CCCCC2)Cc2ccccc2OC)c(O)c1 | inactive
10 | O=C1CCC2S/C(=C/Nc3ccc(C(F)(F)F)cc3)C(=O)N12 (stereo not drawn) | inactive
11 | CCCC(=O)N1CCN(c2ccc(NC(=O)c3ccc([N+](=O)[O-])o3)cc2Cl)CC1 | inactive
12 | COc1ccc(NC(=O)CCC(=O)N/N=C/c2ccc([N+](=O)[O-])s2)cc1 | inactive
13 | CCCCNC(=O)Nc1ccc(C2SCCS2)cc1 | inactive
14 | N=c1n(CC(=O)c2ccc(Br)cc2)c2ccccc2n1Cc1ccccc1 | inactive
15 | O=C(Nc1ccccn1)c1ccc(Br)s1 | inactive
16 | O=C(N/N=C/c1ccc([N+](=O)[O-])s1)c1cccc(Br)c1 | inactive
17 | Cc1ccc(NCC(=O)N/N=C\c2ccc([N+](=O)[O-])o2)cc1 | inactive
18 | Cc1c(C(=O)Nc2ccc(S(=O)(=O)N(C)C3CCN(C)CC3)cc2)oc2c(Cl)cccc12 | inactive
19 | COc1cc(SC)ccc1C(=O)Nc1ncc(C)s1 | inactive
20 | COc1cc(SC)ccc1C(=O)Nc1ccc(Br)cn1 | inactive
21 | O=C(CNC(=O)c1ccccc1)N/N=C/c1ccc([N+](=O)[O-])s1 | inactive
22 | O=C(Nc1cccc(S(=O)(=O)N2CCCCC2)c1)c1ccc([N+](=O)[O-])o1 | inactive

Row | SMILES | outcome
23 | Cc1nc2ccccn2c1C(=O)N/N=C/c1ccc([N+](=O)[O-])o1 | inactive
24 | Cc1nc(SCC(=O)Nc2ccc(CN3CCCC3)cc2)c2c(C)c(C)sc2n1 | inactive
25 | Cc1ccc2oc(C(Cl)(Cl)Cl)cc(=O)c2c1 | inactive
26 | O=C(Nc1cccnc1Cl)c1cc(-c2ccco2)on1 | inactive
27 | CCN(CC)S(=O)(=O)c1ccc(N2CCCC2)c(NC(=O)c2ccc([N+](=O)[O-])o2)c1 | inactive
28 | O=C(Nc1ccc(N2CCN(C(=O)c3ccccc3)CC2)cc1)c1ccc([N+](=O)[O-])o1 | inactive
29 | O=C(CCl)N1CCN(S(=O)(=O)c2ccc3c(c2)CCC3)CC1 | inactive
30 | Cc1cc(C)c2c(N)c(C(=O)Nc3ncc(C)s3)sc2n1 | inactive
31 | O=C(Nc1ccccc1)NN(C(=O)CCl)c1ccccc1 | inactive
32 | O=C(CCl)N(c1ccccc1)c1c[nH]c2ccccc12 | inactive
33 | N#C/C(=C\c1ccc(OCc2ccc(C(=O)O)cc2)cc1)C(=O)N1CCOCC1 | inactive
34 | O=C(C#Cc1ccccc1)c1cccc([N+](=O)[O-])c1 | inactive
35 | COc1cccc(-c2ccc3c(N)c(C(=O)NC4CC4)sc3n2)c1 | inactive
36 | COc1ccc(C)cc1Nc1nc(N)c2cc(OC)c(OC)cc2n1 | inactive
37 | O=C(O)c1ccc(C(=O)Nc2ccc(F)cc2)cc1 | inactive
38 | O=C(Nc1ccc([N+](=O)[O-])cc1)c1ccccc1 | inactive
39 | Cn1cc([N+](=O)[O-])c(C(=O)Nc2nc(-c3ccc(Cl)cc3)cs2)n1 | inactive
40 | COc1ccc(C(NC(C)=O)c2ccc3cccnc3c2O)c(OC)c1 (stereo not drawn) | inactive
41 | COc1cccc(NC(=O)Nc2cccc(C(=O)O)c2)c1 | inactive
42 | COc1cc(OC)cc(C(=O)Nc2ccc3c(c2)OCCO3)c1 | inactive
43 | COC(=O)CCS(=O)(=O)c1nc(-c2ccccc2)cc(C(F)(F)F)n1 | inactive
44 | Cc1nc(C)c(C(=O)N/N=C/c2cc(Br)ccc2O)s1 | inactive

Row | SMILES | outcome
45 | O=C(N/N=C/c1cccc2cccnc12)c1ccccc1O | inactive
46 | Cc1ccc(C#CC[N+]2(CC#Cc3ccc(C)cc3)CCCCC2)cc1 | inactive
47 | O=C(Nc1nc(-c2ccccn2)cs1)c1ccc([N+](=O)[O-])o1 | inactive
48 | CS(=O)(=O)N1CCN(c2ccc(NC(=O)c3ccc([N+](=O)[O-])o3)cc2)CC1 | inactive
49 | Cc1cccc(NC(=O)c2ccc([N+](=O)[O-])o2)c1C | inactive
50 | COc1cc(/C=N/N=C(N)N)ccc1OCc1ccc(Cl)cc1 | inactive
51 | Cc1cc(NC(=O)c2ccc([N+](=O)[O-])o2)ccc1NC(=O)c1ccco1 | inactive
52 | COc1ccccc1NS(=O)(=O)c1cc(NC(=O)c2ccc(Cl)nc2)ccc1Cl | inactive
53 | CCCCNc1nc(=S)n(-c2ccccc2)c(C)c1C(C)=O | inactive
54 | CC(=O)Nc1ccc(-c2nc3ccccc3o2)cc1 | inactive
55 | CC(=O)Nc1ccc2c(c1)ncn2-c1ccccc1 | inactive
56 | Cn1nc([N+](=O)[O-])nc1S(C)(=O)=O | inactive
57 | CS(=O)(=O)c1ncc(Cl)c(C(=O)Nc2ccc(N3CCOCC3)cc2)n1 | inactive
58 | O=C(c1ccc(S(=O)(=O)Cc2ccccc2Cl)c([N+](=O)[O-])c1)N1CCN(c2ccccn2)CC1 | inactive
59 | O=C(Cc1ccc2c(c1)OCO2)NN=Cc1ccc([N+](=O)[O-])o1 | inactive
60 | Cn1nnnc1Sc1ncnc2scc(-c3cccs3)c12 | inactive
61 | O=C(NC1CCCC(C(F)(F)F)C1)c1ccc([N+](=O)[O-])o1 (stereo not drawn) | inactive
62 | CCCN1CCC(NCc2cn(C)nc2-c2ccc(Oc3ccccc3)cc2)CC1 | inactive
63 | CC(O)CNC(=O)C1CCN(Cc2ccc(OCc3ccccc3)cc2)CC1 (stereo not drawn) | inactive
64 | O=C(O)c1ccc(N/N=C/c2ccc3nccnc3c2)cc1 | inactive
65 | CCOCCCNC(=O)/C(C#N)=C/c1ccc([N+](=O)[O-])o1 | inactive
66 | Cc1ccc(-c2nc(C(=O)NCCCN(C)C)cc3c2[nH]c2ccccc23)cc1 | inactive

Row | SMILES | outcome
67 | Cc1ccc(C(=O)N/C(=C\c2ccc(-c3ccccc3[N+](=O)[O-])o2)C(=O)NCCN(C)C)cc1 | inactive
68 | CN(C)CCCNC(=O)/C(=C\c1ccc(-c2ccc(Br)cc2)o1)NC(=O)c1ccccc1 | inactive
69 | CCN(CC)CCC(=O)N1C/C(=C/c2ccccc2)C(=O)/C(=C\c2ccccc2)C1 | inactive
70 | COc1cc(NC(=O)COc2ccccc2[N+](=O)[O-])ccc1NC(=O)c1cccs1 | inactive
71 | O=C(Cn1ncc(Cl)c(Cl)c1=O)Nc1ccc2c(c1)OCO2 | inactive
72 | O=C(c1ccccc1)c1cc(Cl)ccc1N1C(=O)C=CC1=O | inactive
73 | O=C(N/N=C/c1ccc([N+](=O)[O-])o1)c1ccc(O)cc1 | inactive
74 | Cc1cc(Sc2ncnc(N)c2[N+](=O)[O-])ncn1 | inactive
75 | Cc1cccc2sc(N(CCCN(C)C)C(=O)c3nc4ccccc4s3)nc12 | inactive
76 | COc1cccc2sc(N3CCN(C(=O)c4ccc([N+](=O)[O-])o4)CC3)nc12 | inactive
77 | CN(C)c1ccc(C2=NOC(CN3C(=O)c4ccccc4S3(=O)=O)C2)cc1 (stereo not drawn) | inactive
78 | COc1cc(OC)cc(-c2oc(=O)c3cc(OC)c(OC)cc3c2C(F)(F)F)c1 | inactive
79 | CCN1CCN(c2ccc(Nc3ccnc4ccccc34)cc2)CC1 | inactive
80 | O=C(Nc1nnc(Cc2ccccc2)s1)c1ccccc1 | inactive
81 | CCOc1ccc(NC(=O)Nc2cccc(C(=O)O)c2)cc1 | inactive
82 | Cc1ccc(/C=N/Nc2ccc(C(=O)O)cc2)s1 | inactive
83 | C/C(=N\NC(=O)C(c1ccccc1)c1ccccc1)c1ccccn1 | inactive
84 | O=C(c1ccc([N+](=O)[O-])s1)N1CCN(c2ccccn2)CC1 | inactive
85 | O=c1c2ccccc2cnn1CCOc1ccccc1 | inactive
86 | Cc1nc2ccccc2n1/N=C/c1ccc([N+](=O)[O-])s1 | inactive
87 | CCCOCc1ccc(O)c2ncccc12 | inactive
88 | CN(C)C1CCN(Cc2cc(COCc3ccccc3)c3cccnc3c2O)C1 (stereo not drawn) | inactive

Row | SMILES | outcome
89 | Cc1cc(C(C)(C)C)cc(C)c1Cn1c2[n+](c3ccc(C(F)(F)F)cc31)CCCCC2 | inactive
90 | Cc1ccc(-n2nnnc2CNC(=O)c2ccc([N+](=O)[O-])o2)cc1C | inactive
91 | Cc1nc2nc(C)c(NS(=O)(=O)c3ccc4c(c3)CCCC4)c(=O)n2[nH]1 | inactive
92 | CN(Cc1ccccc1)C1=CC(=[N+]2CCCC2)CC(C)(C)C1 | inactive
93 | CCCN(CCC)C1=CC(=[N+]2CCCC2)CC(C)(C)C1 | inactive
94 | CN(C)S(=O)(=O)c1ccc(-c2csc(N/N=C/c3ccco3)n2)cc1 | inactive
95 | CCOc1ccc(N/C=C/C(=O)c2ccc(OC)c(OC)c2)cc1 | inactive
96 | COc1ccc(C(=O)N/N=C/c2cc(Br)ccc2O)cc1OC | inactive
97 | Cc1ccc(-c2n[nH]c(=O)c3ccccc23)cc1S(=O)(=O)NCC1CCCO1 (stereo not drawn) | inactive
98 | COc1ccc(C(=O)/C=C/C(=O)N(CC(=O)NC2CCCCC2)Cc2ccc(F)cc2)c(O)c1 | inactive
99 | COc1ccc(N/N=C/c2c(C(=O)O)ccc3ccccc23)cc1 | inactive
100 | COc1ccc(NC(=O)NC(=O)c2ccccc2)cc1 | inactive
101 | N#CC(C#N)=C1C=CC=CN1/C(=C\c1ccco1)C(=O)c1ccc(Cl)cc1 | inactive
102 | COc1ccccc1-c1cc(C(F)(F)F)nc(S(C)(=O)=O)n1 | inactive
103 | Cc1ccc2c(C(=O)CCl)c(C)[nH]c2c1 | inactive
104 | O=S(=O)(CC(CN1CCCCC1)N1CCCCC1)c1ccc2ccccc2c1 (stereo not drawn) | inactive
105 | COc1ccc(C(=O)C(CN2CCOCC2)c2ccccc2)cc1 (stereo not drawn) | inactive
106 | CC(NC(=O)C12CC3CC(CC(C3)C1)C2)C(=O)NN=Cc1ccc([N+](=O)[O-])o1 (stereo not drawn) | inactive
107 | COc1ccc(-c2nc(-c3ccccc3OC)no2)cc1OC | inactive
108 | COC1=C(c2ccccc2)C(=O)c2ccccc2C1=O | inactive
